Among the data in the supplement of paper PMC8866396 are cell viability values, retold here.

Molecules are shown by their SMILES. ± gives the standard deviation of the averaged measurements.

One experiment relates to IL-6-GFP PC-9GR. The experiment can be described thus: cell viability (CCK-8 OD) relative to DMSO control (fraction of control); higher = more viable cells. Conditions: compound concentration: 10 uM; treatment time: 48 h. The method in brief:
(§1)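 In 96-well plates, 3000 cells/well of PC-9 or PC-9GR lung cancer cells with lentiviral IL-6-GFP overexpression received each compound of a purchased 510-compound library at a final 10 μM for 48 h. Viability, measured by CCK-8 absorbance, is each well's optical density relative to the vehicle control well. Data come from two independent replicates.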

A further experiment deals with IL-6-GFP PC-9. Described as above. Conditions: compound concentration: 10 uM; treatment time: 48 h. In outline:
as §1

Regarding `CN(Cc1cnc2nc(N)nc(N)c2n1)c1ccc(C(=O)NC(CCC(=O)O)C(=O)O)cc1` (stereo not drawn) [Methotrexate], the cell viability in the experiment with IL-6-GFP PC-9GR amounted to 0.638 ± 0.078; with IL-6-GFP PC-9 it was 0.54 ± 0.15.
As for `Cl.O=C1NCC2(CCN(CCc3ccccc3)CC2)O1` [Fenspiride HCl], the results for the cell viability in the experiment on IL-6-GFP PC-9GR and with IL-6-GFP PC-9 were 1.02 ± 0.044 and 1.24 ± 0.015, respectively.
On to `Cc1ccc(C(C)C)cc1` [p-Cymene], for which the cell viability worked out at 0.822 ± 0.24 with IL-6-GFP PC-9GR and 1.249 ± 0.011 in the experiment on IL-6-GFP PC-9.
The like results for `CNCC(O)C(O)C(O)C(O)CO.Cc1c(Nc2ncccc2C(=O)O)cccc1C(F)(F)F` [Flunixin Meglumin] were, in that order, 1.15 ± 0.12 and 0.964 ± 0.087.
Turning to `CN(C)C/C=C/C(=O)Nc1cc2c(Nc3ccc(F)c(Cl)c3)ncnc2cc1OC1CCOC1` (stereo not drawn) [Afatinib (BIBW2992)], the figures for the cell viability with IL-6-GFP PC-9GR and with IL-6-GFP PC-9 were 0.542 ± 0.058 and 0.294 ± 0.038, respectively.
For `O=S(=O)([O-])CCS.[Na+]` [Mesna], the cell viability with IL-6-GFP PC-9GR was 1.23 ± 0.2; with IL-6-GFP PC-9, 0.95 ± 0.07.
For `CC1(C)OC2CC3C4CC(F)C5=CC(=O)C=CC5(C)C4(F)C(O)CC3(C)C2(C(=O)CO)O1` (stereo not drawn) [Fluocinolone Acetonide], the cell viability is 1.26 ± 0.091 in the experiment with IL-6-GFP PC-9GR and 1 ± 0.015 in the experiment on IL-6-GFP PC-9.
In the case of `O=C(/C=C/c1ccc(O)c(O)c1)OC(Cc1ccc(O)c(O)c1)C(=O)O` (stereo not drawn) [Rosmarinic acid], the cell viability with IL-6-GFP PC-9GR is 1.12 ± 0.24; in the experiment on IL-6-GFP PC-9 it was 1.14 ± 0.059.
`N#Cc1cc(NC(=O)C(=O)O)c(Cl)c(NC(=O)C(=O)O)c1.NC(CO)(CO)CO.NC(CO)(CO)CO` [Lodoxamide Tromethamine]: the cell viability in the experiment with IL-6-GFP PC-9GR came out at 1.14 ± 0.25; in the experiment on IL-6-GFP PC-9, 1.09 ± 0.083.
For `CN1C(=O)/C(=C2/C(=O)Nc3ccccc32)c2ccccc21` [Meisoindigo], the cell viability in the experiment with IL-6-GFP PC-9GR came out at 1.39 ± 0.44; with IL-6-GFP PC-9 it was 1.02 ± 0.21.
For the compound `C[S+](C)CCC(N)C(=O)O.[Cl-]` (stereo not drawn), the cell viability with IL-6-GFP PC-9GR worked out at 1.11 ± 0.29; in the experiment with IL-6-GFP PC-9, 1.08 ± 0.22.
In the case of `C=CC1CN2CCC1CC2C(O)c1ccnc2ccc(OC)cc12.Cl.O.O` (stereo not drawn) [Quinine HCl Dihydrate], the cell viability amounted to 1.2 ± 0.21 with IL-6-GFP PC-9GR and 1.19 ± 0.04 in the experiment on IL-6-GFP PC-9.
The matching figures for `CCC(=O)OCC(=O)C1(OC(=O)CC)C(C)CC2C3CCC4=CC(=O)C=CC4(C)C3(Cl)C(O)CC21C` (stereo not drawn) [Beclomethasone dipropionate]: 0.987 ± 0.24 and 0.797 ± 0.12.
With `CCOC(=O)c1ccc(OC(=O)CCCCCNC(=N)N)cc1.CS(=O)(=O)O` [Gabexate Mesylate], the cell viability in the experiment with IL-6-GFP PC-9GR worked out at 1.14 ± 0.069; in the experiment on IL-6-GFP PC-9, 0.801 ± 0.071.
As to `CC1Oc2cc(cnc2N)-c2c(nn(C)c2C#N)CN(C)C(=O)c2ccc(F)cc21` (stereo not drawn), the values for the cell viability with IL-6-GFP PC-9GR and in the experiment with IL-6-GFP PC-9 were 0.802 ± 0.14 and 0.945 ± 0.12, respectively.
Turning to `CC1=C(/C=C/C(C)=C/C=C/C(C)=C/C(=O)Nc2ccc(O)cc2)C(C)(C)CCC1` [Fenretinide], the cell viability with IL-6-GFP PC-9GR stood at 0.47 ± 0.12; in the experiment on IL-6-GFP PC-9, 0.449 ± 0.14.
For the compound `CC(C(=O)O)c1ccc(C(=O)c2cccs2)cc1` (stereo not drawn) [Suprofen], the cell viability in the experiment with IL-6-GFP PC-9GR stood at 1.53 ± 0.58; in the experiment with IL-6-GFP PC-9, 1.13 ± 0.022.
`CNC(=O)c1cc(Oc2ccc(NC(=O)Nc3ccc(Cl)c(C(F)(F)F)c3)cc2)ccn1.Cc1ccc(S(=O)(=O)O)cc1` [Sorafenib Tosylate]: the values for the cell viability in the experiment on IL-6-GFP PC-9GR and in the experiment with IL-6-GFP PC-9 were 0.85 ± 0.18 and 0.524 ± 0.017, respectively.
The matching figures for `CC1CC2C3CCC4=CC(=O)C=CC4(C)C3(F)C(O)CC2(C)C1(O)C(=O)COP(=O)([O-])[O-].[Na+].[Na+]` (stereo not drawn) [Dexamethasone Sodium Phosphate]: 1.22 ± 0.16 and 0.831 ± 0.039.
As to `CC(NCc1ccc(OCc2cccc(F)c2)cc1)C(N)=O.CS(=O)(=O)O` (stereo not drawn) [Safinamide Mesylate], the cell viability with IL-6-GFP PC-9GR amounted to 1.27 ± 0.017; in the experiment with IL-6-GFP PC-9, 0.749 ± 0.14.
The like results for `COc1cc2c3cc1Oc1c(OC)c(OC)cc4c1C(Cc1ccc(O)c(c1)Oc1ccc(cc1)CC3N(C)CC2)N(C)CC4` (stereo not drawn) [Berbamine] were, in that order, 0.891 ± 0.25 and 1.08 ± 0.14.
The matching figures for `CC(C)(C)OC(=O)NC1CCCCC/C=C\C2CC2(C(=O)NS(=O)(=O)C2CC2)NC(=O)C2CC(OC(=O)N3Cc4cccc(F)c4C3)CN2C1=O` (stereo not drawn) [Danoprevir (ITMN-191)]: 1.1 ± 0.02 and 0.931 ± 0.15.
As for `CC1CC2C3CCC4=CC(=O)C=CC4(C)C3(F)C(O)CC2(C)C1(O)C(=O)CO` (stereo not drawn) [Dexamethasone (DHAP)], the figures for the cell viability in the experiment with IL-6-GFP PC-9GR and in the experiment with IL-6-GFP PC-9 were 1.08 ± 0.058 and 0.732 ± 0.072, respectively.
The matching figures for `CCc1ccc(Cc2ccc3c(c2)C2(OC3)OC(CO)C(O)C(O)C2O)cc1.O` (stereo not drawn) [Tofogliflozin(CSG 452)]: 0.92 ± 0.21 and 1.02 ± 0.25.
